Our source for the growth inhibition and outcome values is PubChem BioAssay.

For some assays here: Potency and affinity values are given separately. Active and inactive are the calls of the source. A call without a number means that no potency is given here. Unless noted, the limit is not given here; nearly all actives have IC50 up to about 0.98 µM.

Calcium-dependent protein kinase 1 (Plasmodium falciparum (isolate 3D7)), sequence (P62344 whole entry, looked up): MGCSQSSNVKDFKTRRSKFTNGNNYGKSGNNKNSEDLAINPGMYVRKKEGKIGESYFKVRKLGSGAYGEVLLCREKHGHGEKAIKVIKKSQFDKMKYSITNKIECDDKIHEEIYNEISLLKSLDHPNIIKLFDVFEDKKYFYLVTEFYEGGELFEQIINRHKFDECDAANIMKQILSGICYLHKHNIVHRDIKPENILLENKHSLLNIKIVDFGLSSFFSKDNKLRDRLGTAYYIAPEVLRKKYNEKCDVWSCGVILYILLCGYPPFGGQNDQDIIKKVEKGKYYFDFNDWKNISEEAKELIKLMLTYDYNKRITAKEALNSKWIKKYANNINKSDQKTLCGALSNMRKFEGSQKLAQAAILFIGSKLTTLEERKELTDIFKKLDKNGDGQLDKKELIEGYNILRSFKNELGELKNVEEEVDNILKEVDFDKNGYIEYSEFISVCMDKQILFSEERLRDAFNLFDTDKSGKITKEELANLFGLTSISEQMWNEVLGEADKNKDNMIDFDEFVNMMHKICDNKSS

System in the first assay: not listed separately
Briefly: inhibition of 3D7 malaria parasite growth – strain 3D7 (AID 2306; call rule not given here). Particulars: P. falciparum 3D7 erythrocytic growth, LDH absorbance, 72 h; at 2 µM; active compounds read high.
Take `c1ccc(CCNCc2cccc(-c3ccc(CNc4ccc5ncccc5c4)cc3)c2)cc1`: the growth inhibition is 93% (active).

For the compound `CC(C)(C)Oc1ccc(C[C@@H]2NC3(C(=O)N(Cc4ccc(Cl)c(Cl)c4)c4ccccc43)C3C(=O)N(c4ccc(Br)cc4)C(=O)C32)cc1` (stereo not given in full), the growth inhibition is 86% (active).

On to `CCOc1ccccc1CNc1nccc(NCCc2cn(C)c3ccccc23)n1`, for which the growth inhibition is 98% (active).

For `COc1ccc(CNCc2ccsc2)cc1-c1ccc(OC)c(S(=O)(=O)NCCN2CCCC2)c1`, the growth inhibition is 97% (active).

For the compound `COC1CCC(C(=O)Nc2ccc(-c3cccc(-c4nc5c(C)cccc5[nH]4)c3)cc2)CC1` (stereo not given), the growth inhibition was 97% (active).

Turning to `CC(C)c1ccc(-c2noc(SCC(=O)N3CCCCC3C)n2)cc1` (stereo not given), the growth inhibition is 92% (active).

Regarding `COc1cc(OC)c(NC(=O)Nc2ccnc3ccccc23)cc1Cl`, the growth inhibition is 97% (active).

Consider `CCn1c2c(c(=N)c3ccccc31)CCC2`, for which the growth inhibition is 83% (active).

Regarding `CC(=O)Nc1ccc(S(=O)(=O)Nc2c(C)cc(Cc3cnc(N)nc3N)cc2C)cc1`, the growth inhibition is 94% (active).

For `O=C(CCn1c2ccccc2c2ccccc21)NN=Cc1ccco1`, the growth inhibition is 96% (active).

In the case of `COc1cc(CCN=C(N)/C=C/c2ccc(Cl)cc2)ccc1Cl`, the growth inhibition is 100% (active).

Turning to `CC(C)CC(NC(=O)c1cccc(OCCN2CCOCC2)c1)C(=O)NC(/C=N/NC(=O)c1ccccc1)CCc1ccccc1` (stereo not given), the growth inhibition is 96% (active).

`O=C(/C=C/c1c(Cl)cccc1Cl)NC1CCC(CN2CCC(c3c[nH]c4ccncc34)CC2)CC1` (stereo not given): the growth inhibition is 99% (active).

As for `CN1CCC(Oc2ccc(CN3CC[C@H](NC(=O)c4ccc(F)c(F)c4)C3)c3ccccc23)C1` (stereo not given in full), the growth inhibition was 91% (active).

As to `O=C(/C=C/c1ccc2ccccc2c1)NCC1(c2ccc(-c3ccccc3)cc2)CCOCC1`, the growth inhibition was 95% (active).

Turning to `CC1(C)N=C(N)N=C(N)N1OCc1cccs1`, the growth inhibition is 93% (active).

With `CC(C)c1cn2c3c(cc(C(=O)N[C@@H](Cc4ccccc4)[C@H](O)CNC4CCOCC4)cc13)N(C)S(=O)(=O)CC2`, the growth inhibition was 98% (active).

Consider `COc1ccc2nccc([C@@H](O)CN3CCC(NC(=O)/C=C/c4ccc5[nH]c(=O)ccc5c4)CC3)c2c1`, for which the growth inhibition was 96% (active).

Regarding `Cc1ccc(C(=O)NC2CCN(CCNC(=O)Nc3cc(C)nc4ccccc34)CC2)cc1`, the growth inhibition was 98% (active).

`CCOC(=O)c1ccc2nc(-c3ccc(C(=O)NC4CCN(Cc5ccccc5)CC4)s3)[nH]c2c1`: the growth inhibition was 100% (active).

Regarding `COc1ccc(C(=O)Nc2cc(Br)c3c(c2)CNCC3)cc1C(F)(F)F`, the growth inhibition is 90% (active).

Take `C=CCn1c(Sc2ccc(C#N)c([N+](=O)[O-])c2)nnc1-c1ccc(OC)cc1`: the growth inhibition is 96% (active).

For `CC(C)c1ccc2[nH]c(C(=O)NC3CCC(N4CCCc5ccc(C#N)cc5C4)CC3)cc2c1` (stereo not given), the growth inhibition is 91% (active).

For the compound `OC[C@H](Nc1nc(C(Oc2ccccc2)c2ccccc2)nc2[nH]ncc12)c1ccccc1` (stereo not given in full), the growth inhibition was 98% (active).

On to `COc1ccccc1-n1c(-c2ccc3ccccc3c2)csc1=NC(=O)c1ccccc1`, for which the growth inhibition was 93% (active).

For the compound `CN(C)Cc1c(O)ccc2[nH]c(-c3ccc(OC(F)(F)F)cc3)nc12`, the growth inhibition was 101% (active).

Regarding `COc1ccc(CN2CCC(N3CCc4cc(NC(=O)c5cc(C)on5)ccc43)C2)cc1Cl` (stereo not given), the growth inhibition was 94% (active).

`CCN(CC)CCNc1ccc(Nc2ccnc3cc4ccccc4cc23)cc1`: the growth inhibition was 102% (active).

For the compound `c1cncc(CCNCc2cccc(-c3ccc(-c4nc5ccccc5[nH]4)s3)c2)c1`, the growth inhibition was 100% (active).

For `CNC(=O)c1cc(Nc2nnc(-c3ccc(C)c(S(=O)(=O)NC4CCCCC4)c3)c3ccccc23)ccc1OC`, the growth inhibition is 87% (active).

Turning to `OC1CCCN(Cc2ccc(-c3ccc(-c4nc5ccc(F)cc5[nH]4)cc3)cc2)C1` (stereo not given), the growth inhibition is 100% (active).

For the compound `Cc1cccc(CN2CCCN(Cc3ccc(C(=O)Nc4ccc(C)c(F)c4)cc3)CC2)c1`, the growth inhibition was 85% (active).

For `Cn1cncc1C(=O)Nc1cccc(-c2ccc(-c3nc4ccc(F)cc4[nH]3)cc2)c1`, the growth inhibition was 101% (active).

For the compound `CSc1ccccc1NC(=S)NC1CCN(CCCCCNC(=O)/C=C/c2ccc(Cl)c(Cl)c2)CC1`, the growth inhibition was 98% (active).

On to `NC(=O)C1Cc2ccccc2CN1CC(=O)Nc1ccccc1Sc1ccccc1` (stereo not given), for which the growth inhibition is 100% (active).

`Cc1nc(/N=C(\N)NC(=O)NC2CCCCC2)nc2ccccc12`: the growth inhibition is 95% (active).

As to `Fc1ccc(-c2cncc(Nc3ccncc3)n2)cc1`, the growth inhibition is 88% (active).

With `Cc1ccc(Nc2nc(C)cc(NC3CCCC3)n2)cc1`, the growth inhibition is 100% (active).

Take `O=C(Nc1cccc(CN2CCCN(Cc3ccsc3)CC2)c1)c1cc2ccccc2s1`: the growth inhibition was 96% (active).

`CCc1cccc(OCC2CCCN(c3ccc(C(=O)NC4CC4)cn3)C2)c1` (stereo not given): the growth inhibition is 94% (active).

A further assay addresses Calcium-dependent protein kinase 1 (Plasmodium falciparum (isolate 3D7)) (UniProt P62344). Briefly: PfCDPK1 kinase inhibitors, biochemical, TCAMS library (AID 1159585).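 Also: inhibitors leave more ATP so luminescence rises with inhibition.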 Conditions: recombinant PfCDPK1, Kinase-Glo ATP depletion luminescence. For orientation: In Kinase-Glo more light means more ATP remaining.
With `c1ccc(CCNCc2cccc(-c3ccc(CNc4ccc5ncccc5c4)cc3)c2)cc1`, the result was inactive.

Regarding `CC(C)(C)Oc1ccc(C[C@@H]2NC3(C(=O)N(Cc4ccc(Cl)c(Cl)c4)c4ccccc43)C3C(=O)N(c4ccc(Br)cc4)C(=O)C32)cc1` (stereo not given in full), the outcome was inactive.

Turning to `CCOc1ccccc1CNc1nccc(NCCc2cn(C)c3ccccc23)n1`, the outcome was inactive.

As for `COc1ccc(CNCc2ccsc2)cc1-c1ccc(OC)c(S(=O)(=O)NCCN2CCCC2)c1`, the outcome was inactive.

On to `COC1CCC(C(=O)Nc2ccc(-c3cccc(-c4nc5c(C)cccc5[nH]4)c3)cc2)CC1` (stereo not given), for which the outcome was inactive.

Consider `CC(C)c1ccc(-c2noc(SCC(=O)N3CCCCC3C)n2)cc1` (stereo not given), for which the result was inactive.

`COc1cc(OC)c(NC(=O)Nc2ccnc3ccccc23)cc1Cl`: the result was inactive.

Consider `CCn1c2c(c(=N)c3ccccc31)CCC2`, for which the outcome was inactive.

With `CC(=O)Nc1ccc(S(=O)(=O)Nc2c(C)cc(Cc3cnc(N)nc3N)cc2C)cc1`, the result was inactive.

With `O=C(CCn1c2ccccc2c2ccccc21)NN=Cc1ccco1`, the result was inactive.

On to `COc1cc(CCN=C(N)/C=C/c2ccc(Cl)cc2)ccc1Cl`, for which the outcome was inactive.

On to `CC(C)CC(NC(=O)c1cccc(OCCN2CCOCC2)c1)C(=O)NC(/C=N/NC(=O)c1ccccc1)CCc1ccccc1` (stereo not given), for which the result was inactive.

With `O=C(/C=C/c1c(Cl)cccc1Cl)NC1CCC(CN2CCC(c3c[nH]c4ccncc34)CC2)CC1` (stereo not given), the result was inactive.

Turning to `CN1CCC(Oc2ccc(CN3CC[C@H](NC(=O)c4ccc(F)c(F)c4)C3)c3ccccc23)C1` (stereo not given in full), the result was inactive.

Consider `O=C(/C=C/c1ccc2ccccc2c1)NCC1(c2ccc(-c3ccccc3)cc2)CCOCC1`, for which the outcome was inactive.

On to `CC1(C)N=C(N)N=C(N)N1OCc1cccs1`, for which the result was inactive.

Consider `CC(C)c1cn2c3c(cc(C(=O)N[C@@H](Cc4ccccc4)[C@H](O)CNC4CCOCC4)cc13)N(C)S(=O)(=O)CC2`, for which the result was inactive.

For the compound `COc1ccc2nccc([C@@H](O)CN3CCC(NC(=O)/C=C/c4ccc5[nH]c(=O)ccc5c4)CC3)c2c1`, the result was inactive.

As to `Cc1ccc(C(=O)NC2CCN(CCNC(=O)Nc3cc(C)nc4ccccc34)CC2)cc1`, the result was inactive.

For `CCOC(=O)c1ccc2nc(-c3ccc(C(=O)NC4CCN(Cc5ccccc5)CC4)s3)[nH]c2c1`, the result was inactive.

On to `COc1ccc(C(=O)Nc2cc(Br)c3c(c2)CNCC3)cc1C(F)(F)F`, for which the outcome was inactive.

In the case of `C=CCn1c(Sc2ccc(C#N)c([N+](=O)[O-])c2)nnc1-c1ccc(OC)cc1`, the result was inactive.

Consider `CC(C)c1ccc2[nH]c(C(=O)NC3CCC(N4CCCc5ccc(C#N)cc5C4)CC3)cc2c1` (stereo not given), for which the outcome was inactive.

For the compound `OC[C@H](Nc1nc(C(Oc2ccccc2)c2ccccc2)nc2[nH]ncc12)c1ccccc1` (stereo not given in full), the result was inactive.

In the case of `COc1ccccc1-n1c(-c2ccc3ccccc3c2)csc1=NC(=O)c1ccccc1`, the result was inactive.

`CN(C)Cc1c(O)ccc2[nH]c(-c3ccc(OC(F)(F)F)cc3)nc12`: the outcome was inactive.

Take `COc1ccc(CN2CCC(N3CCc4cc(NC(=O)c5cc(C)on5)ccc43)C2)cc1Cl` (stereo not given): the outcome was inactive.

With `CCN(CC)CCNc1ccc(Nc2ccnc3cc4ccccc4cc23)cc1`, the result was inactive.

Turning to `c1cncc(CCNCc2cccc(-c3ccc(-c4nc5ccccc5[nH]4)s3)c2)c1`, the result was inactive.

As for `CNC(=O)c1cc(Nc2nnc(-c3ccc(C)c(S(=O)(=O)NC4CCCCC4)c3)c3ccccc23)ccc1OC`, the outcome was inactive.

In the case of `OC1CCCN(Cc2ccc(-c3ccc(-c4nc5ccc(F)cc5[nH]4)cc3)cc2)C1` (stereo not given), the result was inactive.

On to `Cc1cccc(CN2CCCN(Cc3ccc(C(=O)Nc4ccc(C)c(F)c4)cc3)CC2)c1`, for which the outcome was inactive.

Take `Cn1cncc1C(=O)Nc1cccc(-c2ccc(-c3nc4ccc(F)cc4[nH]3)cc2)c1`: the outcome was inactive.

Regarding `CSc1ccccc1NC(=S)NC1CCN(CCCCCNC(=O)/C=C/c2ccc(Cl)c(Cl)c2)CC1`, the outcome was inactive.

With `NC(=O)C1Cc2ccccc2CN1CC(=O)Nc1ccccc1Sc1ccccc1` (stereo not given), the outcome was inactive.

In the case of `Cc1nc(/N=C(\N)NC(=O)NC2CCCCC2)nc2ccccc12`, the result was inactive.

On to `Fc1ccc(-c2cncc(Nc3ccncc3)n2)cc1`, for which the result was inactive.

Take `Cc1ccc(Nc2nc(C)cc(NC3CCCC3)n2)cc1`: the outcome was inactive.

As to `O=C(Nc1cccc(CN2CCCN(Cc3ccsc3)CC2)c1)c1cc2ccccc2s1`, the result was inactive.

Turning to `CCc1cccc(OCC2CCCN(c3ccc(C(=O)NC4CC4)cn3)C2)c1` (stereo not given), the outcome was inactive.
